Cruzain Triton: inhibitors of Trypanosoma cruzi cruzain with detergent. Potency, µM, inactives show max response, negative = inhibition, hits mostly inhibitors. P25779. purified cruzain, Z-FR-AMC fluorescence, 0.01% Triton. hit rate 0.43% among 200,000. AID 1478;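 further: plate controls were neutral wells for no effect and buffer without enzyme for full effect; nearly all actives have a fitted effect of over 40% in size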
Target sequence (P25779 123-467 limits assumed): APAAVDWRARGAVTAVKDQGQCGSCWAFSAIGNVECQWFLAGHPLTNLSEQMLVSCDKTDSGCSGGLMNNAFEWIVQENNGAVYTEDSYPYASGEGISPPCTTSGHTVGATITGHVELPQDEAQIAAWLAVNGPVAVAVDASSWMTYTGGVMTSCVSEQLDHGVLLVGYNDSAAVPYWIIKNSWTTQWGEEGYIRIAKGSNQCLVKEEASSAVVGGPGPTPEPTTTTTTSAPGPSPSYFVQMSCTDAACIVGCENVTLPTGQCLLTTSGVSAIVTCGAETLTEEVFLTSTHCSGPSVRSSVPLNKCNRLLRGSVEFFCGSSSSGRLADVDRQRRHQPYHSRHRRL
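In this qHTS format, compounds are incubated with 1.5 nM cruzain for 15 min at room temperature before 2 uM Z-FR-AMC is added. Release of AMC is followed at 360/450 nm, and progress is taken as the 60 s fluorescence difference.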
Cruzain noTriton: blocks cruzain activity in detergent-free assay. P25779. purified cruzain, Z-FR-AMC fluorescence, no detergent. Potency, µM, for the others: max response, negative = inhibition, most hits filed as inhibitors. hit rate 2.3% among 200,000;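 further: plate controls were enzyme without inhibitor for no effect and buffer without enzyme for full effect; nearly all actives have a fitted effect of over 40% in size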
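Purified cruzain at 1.5 nM, pre-incubated 15 min with compound at room temperature in 100 mM sodium acetate pH 5.5, 5 mM DTT, 0.00005% Triton X-100. Reaction started with 2 uM Z-FR-AMC; AMC fluorescence increase over 60 s gives rate.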
* hit, by the source's call; ? = inconclusive. Hits are enriched below; roughly 2.6% of the tested compounds scored in any of these assays. The call rests on the fitted dose curve; in most records, active means well fitted curve in the direction sought with a large enough effect; inconclusive means small, poorly fitted or top-dose-only effect, or another doubt; inactive means no such curve, though single readings can be large; an effect the other way counts as inactive or inconclusive. Potency means the concentration at half of the fitted maximal effect.

SMILES | Cruzain Triton | Cruzain noTriton
Cc1ccc(-n2c(C)cc(/C=C3/C(=N)N4C(c5ccccc5)=CSC4=NC3=O)c2C)cc1 | 1.2% | 6.31µM*
COc1ccccc1OCCn1c(NC(=O)c2ccccc2)nc2ccccc21 | 0.7% | 0.6%
COc1ccc(CCNC(=O)C(C)n2nc(C)c3sc4ccccc4c3c2=O)cc1OC (configuration not stated) | -4.8% | 31.6µM*
COc1ccc(CNC(=O)C2CCN(S(=O)(=O)c3c(C)noc3/C=C/c3ccccc3F)CC2)cc1 | -1.1% | -1.2%
O=C(/C=C/c1ccccc1)NC(NC(=S)Nc1cccc(Cl)c1)C(Cl)(Cl)Cl (configuration not stated) | -0.6% | ?
O=C(O)[C@@H]1[C@@H](C(=O)NCc2ccccn2)[C@@H]2C=C[C@@H]1O2 | 3.5% | 0.8%
COc1cccc(/C=C/c2nc(C#N)c(N3CCCCCC3)o2)c1 | -8.4% | 29.3%
O=C(CCNS(=O)(=O)c1ccc2c(c1)CCN2C(=O)C1CC1)N1CCN(c2ccc(F)cc2)CC1 | 0.0% | 2.9%
O=C(Nc1ccc(C(=O)N2CCN(c3cccc(Cl)c3)CC2)cc1)c1nsc2ccccc12 | -0.6% | 10µM*
O=C(c1ccco1)[C@@H]1[C@@H]2C(=O)N(c3ccc(Br)cc3)C(=O)[C@@H]2C2c3ccccc3C=CN21 (some centres not stated) | -3.7% | 12.6µM*
CCC(CC)c1nnc(NC(=O)c2ccc(N3CCCCC3)c([N+](=O)[O-])c2)s1 | -5.0% | 0.3%
CCC(=O)OCC(=O)C1(OC(=O)CC)C(C)CC2C3CCC4=CC(=O)C=CC4(C)C3(Cl)C(O)CC21C (configuration not stated) | -8.9% | ?
COc1ccccc1CNC(=O)c1ccc2c(c1)N(Cc1cccc(Cl)c1)C(=O)c1ccccc1S2(=O)=O | -0.4% | ?
COc1ccc(C2C(C(C)=O)=C(C)N=c3s/c(=C/c4ccc5c(c4)OCO5)c(=O)n32)cc1 (configuration not stated) | -5.5% | 10µM*
Cc1ccc(-c2nnc(Nc3cccc(Br)c3)c3ccccc23)cc1S(=O)(=O)N1CCN(C)CC1 | 0.5% | -3.9%
CC(=O)c1ccc(NC(=O)CN2C(=O)CCc3cc(S(=O)(=O)N4CCC(C)CC4)ccc32)cc1 | -4.8% | ?
COc1ccccc1CC(=O)Nc1cc2oc3ccccc3c2cc1OC | 3.4% | -23.7%
CN(C)c1nc(SCC#N)nc(N2CCOCC2)n1 | 3.5% | -7.0%
Cc1cccc(C)c1OCC(=O)Nc1cccc(-c2nnc(-c3ccccc3)o2)c1 | 4.1% | ?
c1ccc(CNc2ncncc2-c2ccc3c(c2)OCO3)cc1 | 1.2% | -0.5%
COC(=O)N/N=C\c1ccc(-c2cc(Cl)c(Cl)cc2Cl)o1 | -4.2% | ?
Cc1ccccc1OCc1nc(-c2ccc(-n3cccc3)cc2)no1 | 0.4% | ?
CCOC(=O)c1c(C#N)c(SCC(=O)Nc2ccc(OC)cc2)nc2c1CN(CC)CC2 | -2.6% | 25.1µM*
COc1ccc(Br)cc1-c1noc(-c2ccccc2F)n1 | -4.4% | -11.1%
COc1ccc(OC)c(Nc2nc(-c3sc(N)nc3C)cs2)c1 | ? | 25.1µM*
SMILES | Cruzain Triton | Cruzain noTriton
Cc1ccc(-c2nnc(Nc3cccc(Cl)c3)c3ccccc23)cc1S(=O)(=O)NCC1CCCO1 (configuration not stated) | -1.7% | -19.1%
Cc1ccc(C)c(NC(=O)CSc2ncc3c(n2)-c2ccc(Cl)cc2N(C)S3(=O)=O)c1 | 2.4% | -5.4%
CC(C)C(=O)NCCc1nc2ccccc2n1CCCOc1ccc(Cl)cc1 | -1.7% | 22.3%
c1ccc(CCCNc2nnnc3ccccc23)cc1 | 2.0% | -5.1%
O=C(Nc1nnc(C2CC2)s1)c1cc2c(s1)CCCCCC2 | 6.1% | 6.31µM*
COc1ccccc1CN1CCC2(CC1)CCN(C(=O)c1c(C)noc1C)CC2 | 2.2% | -6.7%
O=C(COc1ccc(Br)cc1Br)Nc1ccc(S(=O)(=O)Nc2ncccn2)cc1 | -1.4% | -0.5%
Cc1ccccc1C(=O)Nc1sc2c(c1C(=O)N1CCCCC1)CCC(C)C2 (configuration not stated) | -6.9% | -1.6%
O=C(Nc1cccc(C(=O)N2CCN(c3ccc(Cl)cc3)CC2)c1)c1nsc2ccccc12 | 0.4% | 20µM*
CCOC(=O)C1=C(C)N=c2s/c(=C\c3cccn3C)c(=O)n2C1c1cccc(OC)c1OC (configuration not stated) | -8.6% | ?
CCCN(CCC)CCCNC(=O)c1cc2cc3ccc(OC)cc3nc2o1 | 25.1µM* | ?
S=C(NCc1ccc2[nH]c3c(c2c1)CCCC3)Nc1ccccc1 | -9.9% | 31.6µM*
CC(NC(=O)C(=O)Nc1c2c(nn1-c1ccccc1)CSC2)c1ccccc1 (configuration not stated) | -0.5% | ?
COc1ccc2nc(NC(=O)c3ccc(S(=O)(=O)N4CCCC(C)C4)cc3)sc2c1 (configuration not stated) | -0.7% | -8.7%
CN(C)c1ccc(NC(=O)CSc2nc3ccccc3c(=O)n2C2CCCCC2)cc1 | -0.6% | 12.6µM*
COc1cc2[nH]c(=O)n(CCCC(=O)N3CC=C(c4ccccc4)CC3)c(=O)c2cc1OC | -6.9% | ?
C#C[C@]1(O)CC[C@H]2C3CCC4=Cc5oncc5CC4(C)C3CCC21C (some centres not stated) | -8.4% | 8.3%
Cc1ccc(CNC(=O)c2nn(C)c3c2CSc2ccc(C)cc2-3)cc1 | -3.5% | 20µM*
Cc1cccc(C(=O)Nc2ccc(C(=O)/C=C/c3cccnc3)cc2)c1 | -13.3% | ?

High-throughput results as filed in PubChem.
